Assay outcomes (PubChem)
MCF10A rereplic: DNA re-replication induction in MCF 10a cells; MCF 10A DNA re-replication, Hoechst nuclear intensity, 48 h; AID 624296; 350,000 compounds, 2.9% hits; Potency, µM (top dose mostly 46.1 µM), for inactives: at the top dose activity, positive = re-replication, actives largely listed as activators; note: potency is the fitted concentration of half-maximal effect; % of control where 0% means no effect; nearly all actives have a fitted effect of over 50% in size
TDP1 cell CPT: DT40-hTDP1 cell growth loss with CPT; chicken DT40 Tdp1-/-;hTDP1 cells + 20 nM CPT, ATP luminescence, 48 h; Potency, µM (titrated, usually from 46.2 µM), for the others: top-dose activity change, negative = growth inhibition, most hits filed as inhibitors; 420,000 compounds, 12% hits; note: potency is the fitted concentration of half-maximal effect; % is set by controls: 0 for no effect and ±100 for the full control effect; nearly all actives have a fitted effect of over 55% in size
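Cell growth measured by CellTiter-Glo luminescence after a minimum 48 h, 37 C compound exposure with 20 nM CPT in Tdp1-knockout DT40 cells stably expressing hTDP1, seeded 400/well; qHTS titration format.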
TDP1 cell noCPT: qHTS for Inhibitors of human tyrosyl-DNA phosphodiesterase 1 (TDP1): qHTS in cells in absence of CPT; 420,000 compounds, 15% hits; DT40 Tdp1-/- hTDP1 cells, no CPT, ATP luminescence, 48 h; Potency, µM (titrated, usually from 46.2 µM), without a hit: at the top dose activity change, negative = growth inhibition, actives largely listed as inhibitors; note: potency is the fitted concentration of half-maximal effect; % is set by controls: 0 for no effect and ±100 for the full control effect; nearly all actives have a fitted effect of over 55% in size
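Chicken DT40 Tdp1-/- cells stably complemented with human TDP1 were seeded at 400 cells/well with DMSO in place of 20 nM camptothecin. After compound pinning, cells grew at least 48 hr at 37 °C; viability read by CellTiter-Glo luminescence.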
SW480 rerep: inducers of DNA re-replication in SW480 colon cancer cells; AID 624297; SW480 DNA re-replication, Hoechst DNA content imaging, 48 h; Potency, µM (series often up to 46.1 µM), inactives show at the top dose re-replication activation, most hits filed as activators; 340,000 compounds, 1.8% hits; note: potency is the fitted concentration of half-maximal effect; % of control where 0% means no effect; nearly all actives have a fitted effect of over 55% in size
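Hoechst fluorescence of nuclei (405 nm excitation, 500-530 nm emission) measured by plate-scanning imager after 48 hr compound exposure at 37 C; re-replication scored as increased number of nuclei with elevated intensity.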
Chronic BCR inh: chronic active BCR signaling inhibition | 340,000 compounds, 0.05% hits | ABC-DLBCL IkBa-CBG/CBR reporter, luminescence ratio, 4 h | AID 493014 | Potency, µM (top dose mostly 46.1 µM), for the others: top-dose activity change, negative = inhibition, hits mostly inhibitors; active = well fitted inhibition curve with a large enough effect in the signal ratio, with a control signal flat, not every such curve was filed as active; inconclusive = small, poorly fitted or top-dose-only effect, or effect the other way, or a change in a side signal; the % refers to the signal ratio;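 note: potency is the fitted concentration of half-maximal effect; plate controls were basal doxycycline-induced cells for no effect and cells given 10 µM MG132 for full effect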
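TMD8 human ABC-DLBCL cells with doxycycline-inducible IκBα–green luciferase fusion and unfused red luciferase, in 0.5% FBS medium; compounds up to 46 uM, 4 h at 37C. Green/red luminescence ratio, filter-overlap corrected, fitted to concentration-response curves.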
IL1B secr inh: inflammasome signaling inhibition, IL-1 beta readout; THP-1 LPS/ATP IL-1B secretion, AlphaLISA, 16 h; hits give low values; 360,000 compounds, 4.7% hits; activity change, % at 57.5 µM; in the data active = activity change below about -50%; inconclusive = mostly about -30% to -49%; note: % is set by controls: 0 for no effect and ±100 for the full control effect
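THP-1 cells pretreated 1 hr with compounds (up to 57.5 uM final), then stimulated with LPS (250 ng/mL final) plus ATP (1.25 mM final); secreted IL-1B measured by AlphaLISA after 16 hr, decreased signal indicating inhibition.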
An asterisk follows results filed as active; [ ] = remark or other dose. Most compounds without a hit are left out; they make up all but 19% or so of the library. Unless noted, calls come from the whole dose curve; as a rule, active = well fitted curve in the direction sought with a large enough effect; inconclusive = small, poorly fitted or top-dose-only effect, or another doubt; inactive = no such curve, though single readings can be large; an effect the other way counts as inactive or inconclusive.

Results for c1ccc2sc(Nc3nc4cc5c(cc4s3)OCO5)nc2c1 ?
MCF10A rereplic: 18µM*; TDP1 cell CPT: 23µM*; TDP1 cell noCPT: inconclusive; SW480 rerep: inconclusive; Chronic BCR inh: inconclusive; IL1B secr inh: 19

Results for Cc1ccc(NC(=O)c2ccccc2O)cc1 ?
MCF10A rereplic: 13%; TDP1 cell CPT: inconclusive; TDP1 cell noCPT: inconclusive; SW480 rerep: -13%[9.22 µM]; Chronic BCR inh: inconclusive; IL1B secr inh: -6

How did COc1ccc(CC(=O)NCCc2csc(-c3ccc(Cl)cc3)n2)cc1 do in these assays?
TDP1 cell CPT: 18µM*; TDP1 cell noCPT: 16µM*; Chronic BCR inh: 2%

Results for CCc1ccc(C(C)NC(=S)NCc2ccc(F)cc2)cc1 (centres undefined) ?
MCF10A rereplic: 26µM*; TDP1 cell CPT: inconclusive; TDP1 cell noCPT: inconclusive; SW480 rerep: inconclusive; Chronic BCR inh: inconclusive; IL1B secr inh: inconclusive

Results for Cc1ccc(/C(O)=C/c2nc3ccccc3oc2=O)cc1 ?
MCF10A rereplic: inconclusive; TDP1 cell CPT: -27%; TDP1 cell noCPT: inconclusive; SW480 rerep: inconclusive; Chronic BCR inh: inconclusive

What do the screens show for `Cc1cccc(NC(=O)CN2CCC(NC(=O)C3CCCCC3)CC2)c1C`?
MCF10A rereplic: 0%; TDP1 cell CPT: -20%; TDP1 cell noCPT: inconclusive; SW480 rerep: -8%; Chronic BCR inh: inconclusive; IL1B secr inh: 0

What do the screens show for `CCOC(=O)N1CCN(c2nc(-c3ccco3)cc(C(F)(F)F)n2)CC1`?
MCF10A rereplic: 11%; TDP1 cell CPT: inconclusive; TDP1 cell noCPT: inconclusive; SW480 rerep: 4%; Chronic BCR inh: 0%; IL1B secr inh: 18

Results for O=C(Nc1ccc(S(=O)(=O)N2CCCCC2c2cccnc2)cc1)c1ccc(F)cc1 (centres undefined) ?
TDP1 cell CPT: 23µM*; TDP1 cell noCPT: 18µM*

How did COc1ccc(NC(=O)CS(=O)CC(=O)Nc2ccc(-n3cnnn3)c(C)c2)cc1 (centres undefined) do in these assays?
MCF10A rereplic: -3%; TDP1 cell CPT: 8%; TDP1 cell noCPT: 0%; SW480 rerep: -9%; Chronic BCR inh: 10%; IL1B secr inh: 6

How did CC(C)Oc1ccc(C(=O)Nc2ccc3oc(-c4ccncc4)nc3c2)cc1 do in these assays?
TDP1 cell CPT: -19%; TDP1 cell noCPT: -12%

Results for CCCCNC(=S)Nc1cccc2cnccc12 ?
MCF10A rereplic: 13%; TDP1 cell CPT: 13µM*; TDP1 cell noCPT: 23µM*; SW480 rerep: -13%; Chronic BCR inh: 6%; IL1B secr inh: 3

How did Cc1ccc(C)n1-c1ccc(N2CCOCC2)c([N+](=O)[O-])c1 do in these assays?
MCF10A rereplic: inconclusive; TDP1 cell CPT: inconclusive; TDP1 cell noCPT: 15µM*; SW480 rerep: inconclusive; Chronic BCR inh: 1%; IL1B secr inh: -68*

How did O=C1NCCN(Cc2ccc(F)cc2)C1=O do in these assays?
TDP1 cell CPT: 0%; TDP1 cell noCPT: 0%

How did O=C(NCc1ccncc1)c1cccc(S(=O)(=O)Nc2ccc(F)cc2)c1 do in these assays?
MCF10A rereplic: 11%; TDP1 cell CPT: inconclusive; TDP1 cell noCPT: inconclusive; SW480 rerep: -7%; Chronic BCR inh: 5%; IL1B secr inh: -6

Results for COc1ccccc1COc1cccn2c(N(C)C(=O)CCC3CCCC3)c(C)nc12 ?
TDP1 cell CPT: 18µM*; TDP1 cell noCPT: 15µM*; IL1B secr inh: -21

Results for Cc1ccc(N=C2S/C(=C\c3cn(CC(=O)O)c4ccccc34)C(=O)N2C)cc1 ?
MCF10A rereplic: 10%; TDP1 cell CPT: -1%; TDP1 cell noCPT: inconclusive; SW480 rerep: inconclusive; Chronic BCR inh: 0%; IL1B secr inh: 43

What do the screens show for `COc1cc(CNC2CCCCCCC2)c(Br)cc1OCCO`?
MCF10A rereplic: 7%; TDP1 cell CPT: -25%; TDP1 cell noCPT: -13%; SW480 rerep: -9%; Chronic BCR inh: -3%; IL1B secr inh: inconclusive

Results for CC(C)N(Cc1nc(-c2ccc(Cl)cc2)no1)C(=O)/C=C/c1ccccc1 ?
MCF10A rereplic: inconclusive; TDP1 cell CPT: inconclusive; TDP1 cell noCPT: inconclusive; SW480 rerep: 15%; Chronic BCR inh: -2%; IL1B secr inh: -62*

Results for O=C(CN1CCN(C(=O)c2cc(C3CC3)nn2-c2ccccc2)CC1)Nc1ccc(F)cc1 ?
TDP1 cell CPT: -26%; TDP1 cell noCPT: inconclusive; IL1B secr inh: inconclusive

Results for COc1cccc(CNn2c(-c3cccc(C)c3)nc3ccccc3c2=O)c1O ?
MCF10A rereplic: -3%; TDP1 cell CPT: inconclusive; TDP1 cell noCPT: inconclusive; SW480 rerep: 1%; Chronic BCR inh: -1%; IL1B secr inh: -23

Results for O=C(C[n+]1ccc(-c2cc(C(=O)Nc3cccc(C(F)(F)F)c3)c3ccccc3n2)cc1)c1cccc([N+](=O)[O-])c1 ?
MCF10A rereplic: -15%; TDP1 cell CPT: inconclusive; TDP1 cell noCPT: 23µM*; SW480 rerep: inconclusive; Chronic BCR inh: 0%; IL1B secr inh: -27

Results for COc1cc(-c2nnc(SCC(=O)Nc3cccc(C#N)c3)o2)cc(OC)c1OC ?
TDP1 cell CPT: -29%; TDP1 cell noCPT: -25%

What do the screens show for `CC(=O)NCCn1c(SCc2ccc(C)cc2C)nc2ccccc2c1=O`?
MCF10A rereplic: 20%; TDP1 cell CPT: 10µM*; TDP1 cell noCPT: 8.2µM*; SW480 rerep: 22%; Chronic BCR inh: -15%; IL1B secr inh: -7

Results for CC(=O)Nc1ccccc1-c1nc2ccccc2n(CC(=O)Nc2ccc(C)c(Cl)c2)c1=O ?
TDP1 cell CPT: -8%; TDP1 cell noCPT: -3%

What do the screens show for `Cc1ccc(CNC(=O)c2ccc(-c3nc(CS(=O)c4ccccc4)c(C)o3)cc2)cc1` (centres undefined)?
TDP1 cell CPT: 18µM*; TDP1 cell noCPT: 8.2µM*

How did Cn1ncc2c(Nc3ccc(O)cc3)nc(Cl)nc21 do in these assays?
MCF10A rereplic: -3%; TDP1 cell CPT: -3%; TDP1 cell noCPT: -5%; SW480 rerep: 4%; Chronic BCR inh: inconclusive; IL1B secr inh: 35
